From PubChem
An excerpt weighted towards active compounds, which were near 1.6% of everything screened.
KCNQ2 inh: inhibitors of rat KCNQ2 potassium channel | O88943 | CHO-K1 KCNQ2, FluxOR thallium flux, 20 min; active compounds read low | hit rate 1.1% among 310,000 | B-score at 10 µM;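 active = fluorescence ratio B-score at most minus 3 library SDs, with starting brightness B-score within 2 library SDs, cut at about -5.5 in these data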
Target sequence (O88943 whole entry, looked up): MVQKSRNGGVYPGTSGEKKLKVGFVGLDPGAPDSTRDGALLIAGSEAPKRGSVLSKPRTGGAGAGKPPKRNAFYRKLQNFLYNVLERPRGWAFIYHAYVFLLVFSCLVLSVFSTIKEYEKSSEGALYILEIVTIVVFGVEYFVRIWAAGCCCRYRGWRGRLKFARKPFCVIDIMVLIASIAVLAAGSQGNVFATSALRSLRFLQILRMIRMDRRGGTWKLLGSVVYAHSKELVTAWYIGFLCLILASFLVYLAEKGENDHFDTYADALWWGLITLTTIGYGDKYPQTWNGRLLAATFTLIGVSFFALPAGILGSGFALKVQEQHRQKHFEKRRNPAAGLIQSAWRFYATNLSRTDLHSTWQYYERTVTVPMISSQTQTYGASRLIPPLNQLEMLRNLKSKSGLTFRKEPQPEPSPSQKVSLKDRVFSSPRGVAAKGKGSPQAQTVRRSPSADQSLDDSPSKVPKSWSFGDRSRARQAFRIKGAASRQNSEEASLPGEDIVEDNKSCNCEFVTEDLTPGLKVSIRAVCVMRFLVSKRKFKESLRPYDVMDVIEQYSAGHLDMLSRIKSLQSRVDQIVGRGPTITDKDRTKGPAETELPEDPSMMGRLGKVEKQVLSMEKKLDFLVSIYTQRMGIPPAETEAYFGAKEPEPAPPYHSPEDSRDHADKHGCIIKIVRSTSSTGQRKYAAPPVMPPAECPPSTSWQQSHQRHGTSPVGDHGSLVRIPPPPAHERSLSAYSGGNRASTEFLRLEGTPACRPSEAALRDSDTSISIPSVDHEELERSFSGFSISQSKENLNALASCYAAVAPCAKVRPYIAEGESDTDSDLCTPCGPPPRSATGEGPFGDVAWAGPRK
KCNQ2 pot: potentiators of rat KCNQ2 potassium channel; O88943; CHO-K1 KCNQ2, FluxOR thallium flux fluorescence; active compounds read high; B-score at 10 µM; hit rate 0.54% among 310,000;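 active = fluorescence ratio B-score at least 3 SD of library B-scores, with initial fluorescence B-score within 3 of them, cut at about 5.3 in these data; same plate scores as AID 2156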;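 note: B-score of peak minus minimum over baseline fluorescence ratio after K+ and Tl+ stimulus; positive B-score means potentiation of KCNQ2 with more thallium influx and brighter signal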
Active calls of the source: *; i = inactive; nt = not tested or not shown.

SMILES	KCNQ2 inh	KCNQ2 pot
Cc1[nH]c2ccccc2c1C(=O)CN1CCCC1	i	nt
CC(C)Cc1ccc(CN2CCCC(NC(=O)c3ccnn3C)C2)cc1 (configuration not stated)	i	nt
CCCc1ccc(OCc2ccc(C(=O)N3CCN(c4ccccn4)CC3)o2)c(OC)c1	-5.9*	-5.9
CCCOP(=O)(c1ccc(N(C)C)cc1)C(O)c1c(Cl)cccc1Cl (configuration not stated)	i	0.59
NC(=O)Nc1cc(Cl)ccc1Cl	i	1.3
CC(C)c1ccc(OCc2ccc(C(=O)N3CCN(c4ccccn4)CC3)cc2)cc1	-7.5*	-7.5
CN(C)CC(=O)Nc1cc(C(F)(F)F)ccc1Cl	i	0.07
CCCCCCCC(=O)N/N=C/c1ccc(Br)cc1	i	0.99
COc1cc(/C=N/NC(=O)CNC(=O)/C=C/c2ccco2)cc(OC)c1OC	i	0.46
COc1ccc(/C=N/N=C2/SCC(=O)N2Cc2ccccc2)cc1	i	nt
CCOc1ccc(C(=O)N2CCCC2)cc1	i	0.53
CCNc1nc(N)c(C(=O)C23CC4CC(CC(C4)C2)C3)s1	i	nt
CC(C)(C)OC(=O)N1CC=C2C(C#N)=C(N)C(C#N)(C#N)C(c3cccs3)C2C1 (configuration not stated)	-6.2*	-6.2
Cc1cc2ccccc2nc1SCC(=O)NC1CCCC1	i	4.8
COc1ccc(C(=O)Nc2nnc(S(=O)(=O)N3CCCCCC3)s2)cc1OC	i	nt
COc1ccccc1OCC(=O)NCCNC(=O)COc1ccccc1OC	i	nt
COc1ccccc1NC(=O)CN1CCN(c2ccccc2OC)CC1	i	1.5
O=C(NC(=S)NCCO)c1sc2ccccc2c1Cl	i	nt
CC(=O)c1c(C)nc2ccc(Br)cc2c1-c1ccccc1	-7.8*	-7.8
Cc1ccc(O)c(C(CC(=O)NCc2ccco2)c2ccccc2)c1 (configuration not stated)	i	16*
Cc1cccc(C)c1OCC(=O)Nc1ccccc1C(F)(F)F	-7*	-7
Cc1ccc(C(=O)Nc2cc(C(F)(F)F)ccc2N2CCCCC2)cc1[N+](=O)[O-]	-7.2*	-7.2
COc1ccc(Cl)cc1NC(=O)NCC1CCN(Cc2cc(C)ccc2C)CC1	i	nt
CC(Sc1nc2cc([N+](=O)[O-])ccc2n1-c1ccc(F)cc1)C(=O)NCc1ccc2c(c1)OCO2 (configuration not stated)	-8*	-8
O=C(O)c1cc(-c2cccnc2)nc2ccc(Br)cc12	i	0.58
SMILES	KCNQ2 inh	KCNQ2 pot
Cc1cccc2c1-c1sc(C(=O)N3CCCCC3)cc1CO2	i	nt
CCN(CC)C(=O)N1CCc2ccccc2C1CN1C(=O)c2ccccc2C1=O (configuration not stated)	-6.2*	-6.2
Oc1c(CN2CCOCC2)cc(-c2ccccc2)cc1CN1CCOCC1	i	nt
COC(=O)c1sc(NC(=O)c2ccc(Cn3cc(Cl)cn3)o2)c(C#N)c1C	i	0.21
O=C(Nc1ccccc1Cl)c1cc2ccccc2o/c1=N\O	-5.6*	-5.6
CC1(O)c2ccccc2C(=O)N1Cc1ccccc1 (configuration not stated)	i	0.05
CCOC(=O)C1=C(C)N(c2ccccc2)C(=O)/C1=C\c1ccco1	-6*	-6
COc1cccc(C(=O)NN/C(C)=C/C(=O)C(F)(F)C(F)(F)C(F)(F)F)c1	i	8.5*
COc1ccc(-c2nc(=S)[nH][nH]2)cc1	-8.4*	-8.4
Cc1cccc(C)c1NC(=O)/C(=C/c1ccco1)c1ccccc1	i	nt
CC1=C(C(=O)Nc2ccccc2F)C(c2ccsc2)C2=C(CC(c3ccccc3)CC2=O)N1 (configuration not stated)	-6.1*	-6.1
CCOC(=O)CCNC(=O)c1ccc2nc(C3CCCCC3)oc2c1	i	2
Cc1cc(C(=O)Nc2ccc3ccccc3c2)oc1C	i	nt
CCn1nc(C)c(CNC(=O)c2ccc(OC3CCN(Cc4ccccn4)CC3)cc2)c1C	i	1.1
COC(=O)c1sccc1NC(=O)Cn1nnc(-c2ccc(C)cc2)n1	i	nt
CSc1ccc(Cl)c(C(=O)OCC(=O)NC2CC2)c1	i	0.49
CC(C)(C#CCN1CCCCC1)OCCOC(c1ccccc1)c1ccccc1	-6.1*	-6.1
OC1c2cc(Br)ccc2N=C2CCCN21 (configuration not stated)	-7.7*	-7.7
Cc1ccc2[nH]c(C(=O)N3CCN(C(c4ccccc4)c4ccccc4)CC3)cc2c1	-5.8*	-5.8
CCOC(=O)N1CCN(c2c(NCCN3CCCCC3CC)c(=O)c2=O)CC1 (configuration not stated)	i	2.5
CC(=O)C1=C(C)Nc2ncnn2C1c1ccc(C)cc1 (configuration not stated)	i	0.24
